Consider 53 compounds from ChEMBL document CHEMBL4513216, “Probing the Open Global Health Chemical Diversity Library for Multistage-Active Starting Points for Next-Generation Antimalarials” (ACS Infect Dis, 2020).

The whole screen tested about 65,000 compounds, of which about 2,100 (3.2%) showed an effect of 50% or more. The median lay at about -52%. This excerpt belongs to a sample that is enriched for strong results.

The subject of this assay is Plasmodium falciparum. As to the kind of experiment: Screen against P. falciparum Asexual Blood Stage (ABS), at 5uM. It counts as functional, Dd2. The conditions noted are these: tested at 5 uM.
With `COc1cccc(Nc2nc(-c3ccncc3)nc3c2CNCC3)c1`, the INHIBITION stood at 82.2%.
For `Fc1cccc(Nc2nc(N3CCCC3)nc3c2CNCC3)c1` the value was 84.3%; for `COc1cccc(Nc2nc(N3CCCC3)nc3c2CNCC3)c1`, 85.7%.
For `CC(C)(C)n1cc(C(=O)O)c(-c2ccc(F)cc2F)n1` the value was -86.4%.
The result for `Fc1cnc(N2CCN3C[C@H](Oc4cncnc4)C[C@H]3C2)nc1` reads -74.8%.
Take `c1ccc(CN2CCOC3CNCC[C@H]32)cc1` (stereo partly drawn): the INHIBITION was determined as 23.5%.
For `Cc1nc(CN2CCO[C@H]3CN(C(=O)Cc4cccs4)C[C@H]32)cs1`, the INHIBITION is -65.8%.
Turning to `O=c1c2ccccc2cnn1Cc1cncn1C1CC1`, the INHIBITION is recorded as -100%.
Consider `CS(=O)(=O)N1CCC2(CCCN(Cc3ccccn3)C2)CC1`, for which the INHIBITION is -200%.
For the compound `CC1(c2ccccc2)CCCN(Cc2cncn2C2CCCC2)C1` (stereo not drawn), the INHIBITION came to 91%.
For `COCCNc1c(C#N)c2c(c3nncn13)CN(C)CC2` the value was -128%; for `CC(C)(C)CN1CCCC2(CCN(C(=O)c3ccc(O)nc3)C2)C1` (stereo not drawn), -154%.
For `CC(C)(C)c1cn(C[C@H]2CC3CCN2C[C@@H]3C(=O)N2CCOCC2)nn1` (stereo partly drawn) the value was -111%.
Turning to `Nc1cc(-c2cccc3c2CCNC3)ncn1`, the INHIBITION was determined as -47.8%.
With `Cc1c[nH]c(CN2CCC3(CCCN(Cc4ccc(F)c(F)c4)C3)C2)n1` (stereo not drawn), the INHIBITION is listed as 80.3%.
For `CN1CCN(C[C@H]2CN3CC[C@H]2C[C@@H]3CNC(=O)c2ccco2)CC1` the value was -59.7%; for `Cc1ccc(N2C[C@@H]3OCCN(CC4CC4)[C@@H]3C2)nn1`, -167%.
With `CN(C)CC(=O)N1CCC2(CCc3cc(-c4cccnc4)ccc32)CC1`, the INHIBITION is given as 80.1%.
The result for `CCOc1ccc(Br)cc1C1CCCCN1` (stereo not drawn) reads 78.2%.
Consider `Cc1cc(NC2CC3(CCN(Cc4cscn4)C3)C2)ncn1` (stereo not drawn), for which the INHIBITION was 19.4%.
As for `COc1c(C)cnc(CN(C)C2CCCCC2)c1C`, the INHIBITION was determined as 76.7%.
Regarding `Cc1ccccc1CC(C)NC(=O)Nc1cnn(CC(N)=O)c1` (stereo not drawn), the INHIBITION is recorded as -23.3%.
The result for `c1cncc(CN2C[C@H]3CCC[C@@H](CNc4cnccn4)[C@H]3C2)c1` reads -3.45%; that for `O=S1(=O)N(c2ccccc2)C[C@H](O)[C@]12CCNC2`, -88.5%; that for `COCc1cncc2c1CCN(Cc1cccs1)C2`, -1.55%.
For `Cc1ncsc1CN1C[C@@H](OCc2ccccn2)[C@H]2OCCC[C@H]21` the value was -244%; for `Cc1cc(CN2CC[C@@H]3O[C@@H](c4nnc(C)o4)C[C@H]3C2)no1`, -68.8%; for `Cn1ccc2c(C(=O)NC3CN4CCC3CC4)cccc21` (stereo not drawn), 3.44%.
For `CSc1ccc(CNC2CCN(CCc3ccncc3)CC2)cc1`, the INHIBITION is on record as 93%.
The result for `Cc1ccc(O[C@@H]2C[C@H]3CN(c4ncc(F)cn4)CCN3C2)cc1` reads -98.8%; that for `CNC(=O)[C@@H]1C[C@H]2CN(C(=O)c3ccccn3)C[C@H]2N1C(C)C`, -23%; that for `O=C(Cc1ccccn1)N1CCN2C[C@H](Oc3cncnc3)C[C@H]2C1`, -1.9%.
The result for `Cc1cnn(CCNCc2csc(-c3ncccn3)n2)c1` reads 71.5%; that for `COCCN1CCCC12CCN(Cc1cccnc1OC)CC2`, -66.3%; that for `c1cncc(COC[C@H]2CC[C@H]3[C@H](CCN3Cc3cccs3)O2)c1`, -174%.
The result for `Cc1ccc(CN2C[C@@H](OCc3ccccn3)[C@H]3COC[C@H]32)o1` reads -72.9%; that for `CCn1ccnc1CN(C)C1CCCN(CCCc2ccccc2)C1` (stereo not drawn), 86.8%.
As for `CC(=O)N1C[C@H]2CCCC(N3CCN(c4ncccn4)CC3)[C@H]2C1` (stereo partly drawn), the INHIBITION is given as -104%.
As for `COc1cc(C2SCC(=O)Nc3ccsc32)cc(OC)c1O` (stereo not drawn), the INHIBITION is -46.5%.
The result for `c1ccc(NC[C@@H]2CCC[C@@H]3CN(c4ncccn4)C[C@@H]32)nc1` reads 72.9%.
For the compound `FC(F)(F)c1nc(C2CCCNC2)no1` (stereo not drawn), the INHIBITION was determined as -15.6%.
The result for `Clc1ccc(COCC2CCN(Cc3ccccn3)CC2)cc1` reads 90.7%; that for `O=C(NCC(F)(F)F)C1=NOC2(CCCNC2)C1` (stereo not drawn), -61.4%.
The result for `CCc1[nH]c(C2(N)CCCC2)nc(=O)c1C` reads -32.3%; that for `O=C(c1ccco1)N1CCN2C[C@H](Oc3cncnc3)C[C@H]2C1`, -20.6%; that for `CC(C)N1CCC2(CC1)C(=O)N(c1cccnc1)c1c(F)cccc12`, 49.8%.
As for `CC(=O)N1CCC2(CC1)NC(=O)[C@H]1CN(Cc3cccnc3)C[C@H]12`, the INHIBITION turned out to be -6.03%.
`Clc1cccc(CNC2CCN(CCc3ccncc3)CC2)c1`: the INHIBITION was 92.3%.
As for `Cc1noc([C@]23COC[C@H]2CN(C(C)C)C3)n1`, the INHIBITION is -38.3%.
As for `Cc1cc(C)c(CNc2ncnc3ccsc23)c(=O)[nH]1`, the INHIBITION is -52%.
The result for `CCN1CCC2(COCc3cnc(-c4cccnc4)nc32)C1` (stereo not drawn) reads -76.4%.
As for `CC(C)N1CCC2(CC1)C(=O)N(c1cccnc1)c1ccc(F)cc12`, the INHIBITION is given as 65.4%.
The result for `C[C@@H]1C[C@H]2CN(Cc3nccs3)C[C@H]2O1` reads -77.8%.
